An excerpt weighted towards active compounds, which were near 21% of everything screened.
Pf growth 96h: inhibits malaria parasite growth, 96 h; actives 6.9% (n = 320,000); P. falciparum luciferase reporter growth, 96 h; Potency, µM (highest dose often 28.7 µM), for inactives: at the highest dose activity change, negative = inhibition, usual class: inhibitors; AID 504834; further: potency means the concentration at half of the fitted maximal effect; on the % scale 0 is the no-effect control and ±100 the full control effect
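96 h incubation, 37 C, 5% CO2, of luciferase-reporter P. falciparum-infected RBCs (2% hematocrit, 0.05% parasitemia final) with test compounds; endpoint luminescence.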
NS1 inh: blocks influenza NS1 protein function; actives 0.4% (n = 270,000); Potency, µM (highest dose often 46.1 µM), without a hit: top-dose activity, positive = more growth; calls by dose curve; further: potency means the concentration at half of the fitted maximal effect; actives are rising curves; nearly all actives have a fitted effect of over 50% in size
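Growth recovery, yeast-based: influenza A NS1 expressed in S. cerevisiae causes slow growth, and suppressors are detected by OD600. The parent strain without NS1 is used as positive control.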
Cycloheximide cs: counter-screen for Shiga toxin inhibitors: cycloheximide protein synthesis inhibition; actives 12% (n = 300,000); max response, %; cell reporter, cycloheximide protein synthesis inhibition counterscreen; in the data active means max response mostly above about 13%, no sharp cut-off; inactive means mostly below about 14%; further: read at 38.3 µM for the half of the compounds with a filed dose; 0% is about no effect
SARS PLpro yeast-1: blocks SARS-CoV papain-like protease in a yeast assay; AID 485353; Potency, µM (doses to about 32.9 µM), without a hit: top-dose activity, positive = growth rescue, most hits filed as activators; S. cerevisiae expressing SARS-CoV PLpro, growth rescue; actives 0.19% (n = 330,000); calls by dose curve; further: potency means the concentration at half of the fitted maximal effect; 0% is about no effect; nearly all actives have a fitted effect of over 55% in size
Pf growth 48h: inhibits P. falciparum growth in the first generation, 48 h; P. falciparum luciferase growth in erythrocytes, 48 h; Potency, µM (titrated, usually from 28.7 µM), without a hit: at the highest dose activity change, negative = inhibition, hits mostly inhibitors; actives 5.9% (n = 310,000); further: potency means the concentration at half of the fitted maximal effect; on the % scale 0 is the no-effect control and ±100 the full control effect
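First compound was added to culture medium, then infected red cells at 0.1% parasitemia and 2% hematocrit (final). After incubation at 37 C under 5% CO2, luciferase detection reagent was dispensed and light output recorded.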
Shiga toxin inh: inhibitors of Shiga toxin in Vero cells | AID 2315 | inhibition, % at 38.7 µM | Vero cells, Shiga toxin protein synthesis inhibition reporter | actives 9.2% (n = 290,000); in the data active means inhibition mostly above about 28%, no sharp cut-off; inactive means mostly below about 43%; further: 0% is about no effect
SARS PLpro yeast-2: Inhibits SARS-CoV PLP in yeast, hit validation | shares compounds with SARS PLpro yeast-1 | yeast expressing SARS-CoV PLpro, growth phenotype rescue | calls only | actives 19% (n = 1,000); call rule not given here
Active calls of the source: *; i = inactive; ? = inconclusive; / = no result given; + = active, no number. Unless noted, the call rests on the fitted dose curve; in most records, active means well fitted inhibition curve with a large enough effect; inconclusive means small, poorly fitted or top-dose-only effect, or another doubt; inactive means no such curve, though single readings can be large or run the other way.

SMILES	Pf growth 96h	NS1 inh	Cycloheximide cs	SARS PLpro yeast-1	Pf growth 48h	Shiga toxin inh	SARS PLpro yeast-2
CNC(=S)N/N=C(\C)c1cccc([N+](=O)[O-])c1	17%	7%	-1	13µM*	4%	-4	i
COC(=O)c1[nH]c2c(c1C)C(=O)CC(c1cc(OC)c(OC)c(OC)c1)C2 (stereo not drawn)	-17%	-1%	-3	0%	?	14	/
COC(=O)Cc1c(C)nc2nc(-c3ccc(Cl)cc3)[nH]n2c1=O	9%	0%	-6	?	/	-8	i
COc1cc(/C=N/NC(=O)c2cnccn2)ccc1O	?	9%	9	3.5µM*	14%	-9	i
CCOc1ccc(N2C(=O)CC(SC(=NC)Nc3ccc4c(c3)OCO4)C2=O)cc1 (stereo not drawn)	16%	5%	3	?	/	-16	?
COc1ccccc1NC(=S)NNC(=O)c1cc(C)n(C)n1	58%	0%	7	?	/	4	i
O=C(CN1C(=O)C2CC=CCC2C1=O)Nc1ccc(OC(F)(F)F)cc1 (stereo not drawn)	-19%	/	/	8%	15%	/	/
Cc1nn(-c2ccccc2)c(C)c1/C=N/NC(=O)CSc1nnc(SCc2ccccc2Cl)s1	?	-2%	35*	?	30%	42	+
COc1ccccc1[C@@H]1C(c2cccc(C)c2)=NN(c2ccc(Br)cc2)[C@H]1C(=O)N1CCOC1=O	/	/	-2	4µM*	/	i	i
COc1cc(-c2nnc(SCc3cc(=O)oc4cc(O)c(O)cc34)o2)cc(OC)c1OC	/	5%	-1	6.3µM*	?	-19	i
CN(C)Cc1cc(C(C)(C)c2cc(CN(C)C)c(O)c(CN(C)C)c2)cc(CN(C)C)c1O	/	3%	1	13µM*	4.1µM*	-1	i
COc1ccc(NC(=O)CNc2cccc(C#N)c2)cc1Cl	-21%	-2%	10	-5%	10%	1	/
N#C/C(=C\c1ccc(Cl)cc1)c1nc2ccccc2o1	-4%	0%	10	-20%	6%	3	/
C=CCN1C(=O)C2C3CC(=O)C(c4ccccc43)C2C1=O (stereo not drawn)	-5%	/	-2	2%	6%	-11	/
Cc1c(C(=O)Nc2ccc(Cl)cc2)c2ccccn2c1C(=O)c1ccc(F)cc1	?	10%	-5	2%	/	-8	/
CN1CCN(c2cc(-c3ccccc3)nc3cc(-c4ccc(F)cc4)nn23)CC1	-9%	5%	-1	4%	/	-4	/
CN(C)S(=O)(=O)c1ccc(/C(O)=C2/C(=O)C(=O)N(Cc3cccnc3)C2c2ccncc2)cc1 (stereo not drawn)	/	-6%	1	10µM*	93%	-2	i
O=C(CNC(=O)c1ccco1)OC(C(=O)c1ccccc1)c1ccccc1 (stereo not drawn)	5%	-21%	-4	?	4%	2	i
Cc1c(CCCN)c2ccccc2n1Cc1ccccc1	?	1%	0	-2%	?	-3	/
CC(=O)O[C@@]12CO[C@@H]1C[C@@H](O)[C@@]1(C)C(=O)[C@H](O)C3=C(C)[C@@H](OC(=O)[C@H](O)[C@@H](NC(=O)c4ccccc4)c4ccccc4)C[C@@](O)([C@@H](OC(=O)c4ccccc4)C12)C3(C)C (stereo partly drawn)	0.046µM*	-10%	-3	?	?	-5	?
COC(=O)CSCC(=O)Nc1nnc(-c2cccc(C)c2)s1	0%	/	1	-1%	6%	25	/
COc1cc(CNCC(C)C)c(Br)cc1OCC(=O)NCc1ccccc1	?	-3%	-3	?	-19%	-12	i
CC(C)C(=O)NC(c1ccccc1)c1cc([N+](=O)[O-])c2cccnc2c1O (stereo not drawn)	0.37µM*	4%	1	?	-8%	-14	i
O=C(Nc1nnc(Cc2ccccc2)s1)Nc1ccccc1F	15µM*	18%	10	?	-39%	-2	+
CC(C)(C)N(Cc1ccccc1)C(=O)COC(=O)C1CCCCC1	/	/	/	3.2µM*	/	/	i
SMILES	Pf growth 96h	NS1 inh	Cycloheximide cs	SARS PLpro yeast-1	Pf growth 48h	Shiga toxin inh	SARS PLpro yeast-2
C[C@H]1CN([C@@H](C)CO)C(=O)Cc2cc(NS(=O)(=O)c3cccs3)ccc2O[C@H]1CN(C)S(=O)(=O)c1cn(C)cn1	/	/	/	5%	/	/	/
COc1cccc2c1Oc1ncccc1N(C(=O)CCC(=O)NCc1cccc(C)c1)C2	?	0%	-3	32%	-6%	-2	/
N#CCSc1nnc(-c2ccccc2)c(-c2ccccc2)n1	16%	-10%	-3	9%	4%	-9	/
COc1ccc(CNC(=O)C[C@H]2C[C@H](C(=O)N3CCOCC3)[C@@]3(CCC4CCCC4)c4[nH]c5cc(CCC(=O)N(C)C)ccc5c4CCN3C2=O)cc1OC	/	/	/	?	/	/	i
COc1ccc(C(=O)N2CCN(Cc3cc(OC)c(O)c(OC)c3)CC2)cc1OC	-9%	?	-1	20µM*	-5%	4	i
CC(=O)Nc1ccc(NC(=O)Cc2sc(C)nc2-c2ccc(C)cc2)cc1	?	7%	-4	?	-22%	-9	i
O=C(COc1ccc(F)c(Cl)c1)N1CCN(c2ccccn2)CC1	-10%	-17%	-4	?	-8%	7	i
CC(Sc1ccc(Cl)cc1)C(=O)Nc1ccc2c(c1)OCO2 (stereo not drawn)	11%	-16%	-3	-25%	?	5	/
CCCC(=O)NC(c1cccs1)c1cc([N+](=O)[O-])c2cccnc2c1O (stereo not drawn)	147%	8%	-1	/	?	15	i
O=[N+]([O-])c1ccc(Oc2cccc3cccnc23)c([N+](=O)[O-])c1	13µM*	-18%	-2	/	10µM*	-8	i
Cc1occc1C(=O)NNC(=O)c1ccc(Br)o1	35%	/	-4	-1%	7%	-10	/
COc1ccc(C(=O)Nc2ccc3ncccc3c2)cc1	122%	-33%	12	-11%	0%	-11	/
CC1=C/C(=C\c2ccc3c(c2)OCO3)C(=O)S1	62%	-133%	17	-35%	?	-6	/
COc1ccc(-c2nn(-c3ccccc3)cc2C(=O)N(C)CC(=O)Nc2cccc(F)c2)cc1	?	/	/	-7%	?	/	/
CC(C)(C)Nc1nc2nonc2nc1NC(C)(C)C	?	-2%	-3	-25%	/	-12	/
Cc1cccc(C)c1NC(=O)NN(C(=O)c1ccccc1)C(C)(C)C	4%	-8%	7	2.5µM*	-15%	-5	i
CN(CC(=O)Nc1c(Cl)cccc1Cl)C(=O)c1cc(S(=O)(=O)N(C)C)ccc1N1CCCC1	?	/	/	?	?	/	i

Source: PubChem BioAssay (National Center for Advancing Translational Sciences (NCATS))
